Data taken from publication PMC7862700, “An all-to-all approach to the identification of sequence-specific readers for epigenetic DNA modifications on cytosine”.

Legend:
Test in all cases: DAPPL (digital affinity profiling via proximity ligation, sequencing); 10 mM Tris-HCl pH 7.5, 50 mM NaCl, 1 mM DTT, 4% glycerol, room temperature, 30 min; GST-TFs on glutathione beads, 16-mer random dsDNA library, 0.1% formaldehyde crosslink after washing; high values mean tight binding
Settings in all cases: protein: recombinant; tags: N-terminal GST; dsDNA, one strand shown
FLI1 = target: T1, FLI1 (Homo sapiens, UniProt Q01543 1-452)
T1 sequence: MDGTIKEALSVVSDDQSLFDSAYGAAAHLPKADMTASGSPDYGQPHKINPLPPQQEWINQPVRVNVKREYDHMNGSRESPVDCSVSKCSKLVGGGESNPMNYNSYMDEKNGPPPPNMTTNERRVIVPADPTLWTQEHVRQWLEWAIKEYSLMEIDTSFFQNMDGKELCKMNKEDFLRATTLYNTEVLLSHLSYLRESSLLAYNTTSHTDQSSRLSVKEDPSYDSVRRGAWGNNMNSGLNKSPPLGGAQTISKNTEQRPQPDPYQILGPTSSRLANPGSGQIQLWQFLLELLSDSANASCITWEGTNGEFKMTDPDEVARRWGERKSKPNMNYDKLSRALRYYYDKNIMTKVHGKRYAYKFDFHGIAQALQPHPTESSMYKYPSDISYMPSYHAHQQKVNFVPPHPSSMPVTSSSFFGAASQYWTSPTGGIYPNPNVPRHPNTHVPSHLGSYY
Procedure, shortened: (§1)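 A tag-only sample was pooled with DNA-barcoded human transcription factors that had been expressed in yeast as GST fusions and captured on glutathione beads. The pools were incubated for 30 min at room temperature with 200 nmole of a random double-stranded 16-mer DNA library in Tris/NaCl/DTT/glycerol buffer, then washed, crosslinked with 0.1% formaldehyde, proximity-ligated (BsaI/T4 ligase, 1 h, 37 °C), PCR-amplified and sequenced on an Illumina NextSeq500. Binding signal is each hexamer's read frequency for a factor divided by its frequency for the tag-only sample.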

ELK1 = target: T2, ELK1 (Homo sapiens, UniProt P19419 1-428)
T2 sequence: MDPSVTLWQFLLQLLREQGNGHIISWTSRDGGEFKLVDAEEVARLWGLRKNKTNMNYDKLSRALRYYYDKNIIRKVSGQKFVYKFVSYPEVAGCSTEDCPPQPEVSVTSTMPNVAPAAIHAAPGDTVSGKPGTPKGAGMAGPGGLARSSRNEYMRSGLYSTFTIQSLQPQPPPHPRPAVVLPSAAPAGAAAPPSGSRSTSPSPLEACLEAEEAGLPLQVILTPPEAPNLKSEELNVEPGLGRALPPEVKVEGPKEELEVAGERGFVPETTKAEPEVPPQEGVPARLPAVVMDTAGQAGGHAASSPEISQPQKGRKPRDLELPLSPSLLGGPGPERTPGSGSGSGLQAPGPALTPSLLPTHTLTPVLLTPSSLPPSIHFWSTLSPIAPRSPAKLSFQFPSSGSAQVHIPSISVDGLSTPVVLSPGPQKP
Procedure, shortened: as §1

GABPA = target: T3, GABPA (Homo sapiens, UniProt Q06546 1-454)
T3 sequence: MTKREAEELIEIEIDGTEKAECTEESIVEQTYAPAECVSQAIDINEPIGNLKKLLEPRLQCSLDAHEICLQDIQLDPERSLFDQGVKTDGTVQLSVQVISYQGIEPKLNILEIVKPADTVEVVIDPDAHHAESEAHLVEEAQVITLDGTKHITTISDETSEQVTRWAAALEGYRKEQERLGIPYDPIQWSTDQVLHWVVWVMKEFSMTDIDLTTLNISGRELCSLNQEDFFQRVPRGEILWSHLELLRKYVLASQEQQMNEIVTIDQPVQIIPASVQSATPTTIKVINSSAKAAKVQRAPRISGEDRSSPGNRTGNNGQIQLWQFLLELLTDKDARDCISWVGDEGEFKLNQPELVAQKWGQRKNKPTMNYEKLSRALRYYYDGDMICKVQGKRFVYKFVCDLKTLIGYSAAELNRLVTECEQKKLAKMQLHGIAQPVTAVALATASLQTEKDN
Procedure, shortened: as §1

ERG = target: T4, ERG (Homo sapiens, UniProt P11308 1-479)
T4 sequence: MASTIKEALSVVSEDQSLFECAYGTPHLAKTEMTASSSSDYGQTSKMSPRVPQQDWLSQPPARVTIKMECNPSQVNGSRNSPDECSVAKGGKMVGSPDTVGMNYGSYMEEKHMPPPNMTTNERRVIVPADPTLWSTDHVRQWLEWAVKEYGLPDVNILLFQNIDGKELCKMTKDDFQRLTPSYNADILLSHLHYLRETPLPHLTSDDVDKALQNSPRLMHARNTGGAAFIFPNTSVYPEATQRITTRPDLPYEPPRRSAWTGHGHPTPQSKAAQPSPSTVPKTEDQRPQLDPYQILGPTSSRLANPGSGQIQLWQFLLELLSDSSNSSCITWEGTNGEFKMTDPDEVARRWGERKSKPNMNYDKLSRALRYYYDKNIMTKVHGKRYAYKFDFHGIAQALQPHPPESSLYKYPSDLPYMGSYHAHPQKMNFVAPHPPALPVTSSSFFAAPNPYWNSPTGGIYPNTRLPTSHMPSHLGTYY
Procedure, shortened: as §1

ELF1 = ELF1 (Homo sapiens, UniProt P32519 1-619)
Procedure, shortened: as §1

EHF = target: T5, EHF (Homo sapiens, UniProt Q9NZC4 1-300)
T5 sequence: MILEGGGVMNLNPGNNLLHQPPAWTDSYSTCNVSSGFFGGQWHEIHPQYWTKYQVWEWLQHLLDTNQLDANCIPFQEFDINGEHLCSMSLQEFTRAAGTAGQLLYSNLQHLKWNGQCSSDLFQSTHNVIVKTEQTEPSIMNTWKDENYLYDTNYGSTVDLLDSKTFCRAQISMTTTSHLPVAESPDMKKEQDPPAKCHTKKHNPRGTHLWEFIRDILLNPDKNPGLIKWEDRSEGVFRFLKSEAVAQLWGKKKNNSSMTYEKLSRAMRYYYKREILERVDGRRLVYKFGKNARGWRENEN
Procedure, shortened: as §1

SPI1 = SPI1 (Homo sapiens, UniProt P17947 1-270)
Procedure, shortened: as §1

SPIB = SPIB (Homo sapiens, UniProt Q01892 1-262)
Procedure, shortened: as §1

ELK3 = target: T6, ELK3 (Homo sapiens, UniProt P41970 1-407)
T6 sequence: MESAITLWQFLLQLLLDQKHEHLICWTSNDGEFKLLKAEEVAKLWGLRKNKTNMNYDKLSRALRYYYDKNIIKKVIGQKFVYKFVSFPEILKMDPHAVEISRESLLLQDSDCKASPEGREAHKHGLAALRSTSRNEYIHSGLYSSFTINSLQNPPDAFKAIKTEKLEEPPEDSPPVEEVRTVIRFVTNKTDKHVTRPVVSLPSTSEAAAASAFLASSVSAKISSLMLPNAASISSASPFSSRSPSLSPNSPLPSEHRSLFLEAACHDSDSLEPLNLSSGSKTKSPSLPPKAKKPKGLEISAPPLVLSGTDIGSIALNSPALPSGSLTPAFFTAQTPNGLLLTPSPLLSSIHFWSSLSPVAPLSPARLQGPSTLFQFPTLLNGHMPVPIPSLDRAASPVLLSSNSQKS
Procedure, shortened: as §1

Sequence of ELF1 (P32519 whole entry): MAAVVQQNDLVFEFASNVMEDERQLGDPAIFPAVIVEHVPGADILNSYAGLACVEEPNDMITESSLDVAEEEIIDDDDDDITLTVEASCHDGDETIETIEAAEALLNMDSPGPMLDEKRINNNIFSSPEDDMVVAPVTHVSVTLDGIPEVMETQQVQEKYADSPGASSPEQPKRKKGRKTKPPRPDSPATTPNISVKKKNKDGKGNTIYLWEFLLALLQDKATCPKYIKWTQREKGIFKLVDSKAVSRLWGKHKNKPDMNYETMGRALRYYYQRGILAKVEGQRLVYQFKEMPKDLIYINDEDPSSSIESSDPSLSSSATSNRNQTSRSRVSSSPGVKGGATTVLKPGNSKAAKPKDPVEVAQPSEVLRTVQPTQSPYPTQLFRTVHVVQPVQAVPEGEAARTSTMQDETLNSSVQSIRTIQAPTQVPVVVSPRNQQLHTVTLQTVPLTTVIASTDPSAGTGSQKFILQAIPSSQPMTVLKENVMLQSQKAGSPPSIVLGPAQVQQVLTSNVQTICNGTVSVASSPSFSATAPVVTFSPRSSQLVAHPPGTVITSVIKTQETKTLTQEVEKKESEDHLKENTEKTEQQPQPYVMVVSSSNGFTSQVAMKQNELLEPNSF
Sequence of SPIB (Q01892 whole entry): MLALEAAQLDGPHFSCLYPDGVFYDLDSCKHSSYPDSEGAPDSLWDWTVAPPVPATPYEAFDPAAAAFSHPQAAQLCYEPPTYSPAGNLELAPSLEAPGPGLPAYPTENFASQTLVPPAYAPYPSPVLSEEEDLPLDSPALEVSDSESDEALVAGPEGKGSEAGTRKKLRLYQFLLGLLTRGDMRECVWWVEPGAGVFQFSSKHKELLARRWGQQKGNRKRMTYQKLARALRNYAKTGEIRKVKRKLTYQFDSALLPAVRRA

Row | Sequence | binding signal (FLI1) | binding signal (ELK1) | binding signal (GABPA) | binding signal (ERG) | binding signal (ELF1) | binding signal (EHF) | binding signal (SPI1) | binding signal (SPIB) | binding signal (ELK3)
1 | ATGGAA | 1.17 fold enrichment (6-mer frequency, TF over GST control) | 1.11 fold enrichment (6-mer frequency, TF over GST control) | 1.18 fold enrichment (6-mer frequency, TF over GST control) | 1.26 fold enrichment (6-mer frequency, TF over GST control) | 1.16 fold enrichment (6-mer frequency, TF over GST control) | 1.2 fold enrichment (6-mer frequency, TF over GST control) | 1.18 fold enrichment (6-mer frequency, TF over GST control) | 1.19 fold enrichment (6-mer frequency, TF over GST control) | 1.11 fold enrichment (6-mer frequency, TF over GST control)
2 | GCTGTA | 1.02 fold enrichment (6-mer frequency, TF over GST control) | 1.04 fold enrichment (6-mer frequency, TF over GST control) | 1.15 fold enrichment (6-mer frequency, TF over GST control) | 1.08 fold enrichment (6-mer frequency, TF over GST control) | 1.21 fold enrichment (6-mer frequency, TF over GST control) | 1.1 fold enrichment (6-mer frequency, TF over GST control) | 1.04 fold enrichment (6-mer frequency, TF over GST control) | 1.04 fold enrichment (6-mer frequency, TF over GST control) | 1.14 fold enrichment (6-mer frequency, TF over GST control)
3 | AGATGC | 1.13 fold enrichment (6-mer frequency, TF over GST control) | 1.14 fold enrichment (6-mer frequency, TF over GST control) | 1.05 fold enrichment (6-mer frequency, TF over GST control) | 1.11 fold enrichment (6-mer frequency, TF over GST control) | 1.04 fold enrichment (6-mer frequency, TF over GST control) | 1.08 fold enrichment (6-mer frequency, TF over GST control) | 1.08 fold enrichment (6-mer frequency, TF over GST control) | 1.09 fold enrichment (6-mer frequency, TF over GST control) | 1.01 fold enrichment (6-mer frequency, TF over GST control)
4 | CTATAG | 1.09 fold enrichment (6-mer frequency, TF over GST control) | 1.05 fold enrichment (6-mer frequency, TF over GST control) | 1.11 fold enrichment (6-mer frequency, TF over GST control) | 1.01 fold enrichment (6-mer frequency, TF over GST control) | 1.09 fold enrichment (6-mer frequency, TF over GST control) | 1.03 fold enrichment (6-mer frequency, TF over GST control) | 1.08 fold enrichment (6-mer frequency, TF over GST control) | 1.07 fold enrichment (6-mer frequency, TF over GST control) | 1.08 fold enrichment (6-mer frequency, TF over GST control)
5 | CCCACA | 1.13 fold enrichment (6-mer frequency, TF over GST control) | 1.12 fold enrichment (6-mer frequency, TF over GST control) | 1.26 fold enrichment (6-mer frequency, TF over GST control) | 1.07 fold enrichment (6-mer frequency, TF over GST control) | 1.17 fold enrichment (6-mer frequency, TF over GST control) | 1.12 fold enrichment (6-mer frequency, TF over GST control) | 1.08 fold enrichment (6-mer frequency, TF over GST control) | 1.1 fold enrichment (6-mer frequency, TF over GST control) | 1.08 fold enrichment (6-mer frequency, TF over GST control)
6 | CGCCGA | 1.19 fold enrichment (6-mer frequency, TF over GST control) | 1.2 fold enrichment (6-mer frequency, TF over GST control) | 1.26 fold enrichment (6-mer frequency, TF over GST control) | 1.1 fold enrichment (6-mer frequency, TF over GST control) | 1.19 fold enrichment (6-mer frequency, TF over GST control) | 1.22 fold enrichment (6-mer frequency, TF over GST control) | 1.16 fold enrichment (6-mer frequency, TF over GST control) | 1.18 fold enrichment (6-mer frequency, TF over GST control) | 1.22 fold enrichment (6-mer frequency, TF over GST control)
7 | TCCCCA | 1.38 fold enrichment (6-mer frequency, TF over GST control) | 1.29 fold enrichment (6-mer frequency, TF over GST control) | 1.21 fold enrichment (6-mer frequency, TF over GST control) | 1.42 fold enrichment (6-mer frequency, TF over GST control) | 1.39 fold enrichment (6-mer frequency, TF over GST control) | 1.45 fold enrichment (6-mer frequency, TF over GST control) | 1.63 fold enrichment (6-mer frequency, TF over GST control) | 1.16 fold enrichment (6-mer frequency, TF over GST control) | 1.34 fold enrichment (6-mer frequency, TF over GST control)
